This is one part of a sample in which hits are shown more often than they occur.
ST2 IL33 inh – blocks human ST2 binding to IL-33 | 78,000 compounds, 2.3% hits | inhibition, % for hits at 17 µM | Q01638 | AID 1259354 | AlphaLISA ST2-Fc/biotin-IL-33 interaction, 1 h; in the data active = inhibition above about 30%
Target sequence (Q01638 whole entry, looked up): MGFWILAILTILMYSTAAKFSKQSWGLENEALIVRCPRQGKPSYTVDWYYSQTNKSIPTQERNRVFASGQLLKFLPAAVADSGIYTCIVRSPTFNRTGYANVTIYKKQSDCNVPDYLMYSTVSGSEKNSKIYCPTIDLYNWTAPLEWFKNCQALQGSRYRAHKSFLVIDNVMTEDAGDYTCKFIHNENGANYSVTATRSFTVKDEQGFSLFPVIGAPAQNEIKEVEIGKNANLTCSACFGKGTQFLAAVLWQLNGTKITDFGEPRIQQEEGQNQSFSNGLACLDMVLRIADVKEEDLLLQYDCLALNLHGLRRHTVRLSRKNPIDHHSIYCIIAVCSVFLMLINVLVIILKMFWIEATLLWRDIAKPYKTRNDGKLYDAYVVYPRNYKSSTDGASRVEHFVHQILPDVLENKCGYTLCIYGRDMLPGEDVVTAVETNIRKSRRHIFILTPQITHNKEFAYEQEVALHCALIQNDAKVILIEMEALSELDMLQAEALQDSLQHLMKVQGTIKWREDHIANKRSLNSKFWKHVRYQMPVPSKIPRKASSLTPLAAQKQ
A number is an active result; – = inactive; ! = not active in a repeat.

SMILES | ST2 IL33 inh
CC(O)CNc1ccc(C(F)(F)F)cc1[N+](=O)[O-] (stereo unspecified) | –
Cc1ccc(N=Cc2ccc(N(C)C)c([N+](=O)[O-])c2)cc1 | –
COc1ccc(NC(=O)c2sc3cccc(Cl)c3c2Cl)c(OC)c1 | –
COc1ccc2cc3cc(C(=O)Nc4ccc(F)cc4Cl)oc3nc2c1 | –
Cc1cc(C)c(S(=O)(=O)N2CCN(c3ccccc3)CC2)cc1C | –
Cc1ccc(CNC(=O)NCCc2nc3cccnc3n2C2CCCCC2)cc1 | –
Cc1nc2c(C(=O)NCCCN3CCCC3)cnn2c(C)c1Cc1c(F)cccc1Cl | –
COc1ccccc1C1C=C(Nc2ccc(C)cc2)C(=O)N1c1ccc(C)cc1 (stereo unspecified) | –
N#Cc1ccccc1N=Cc1ccc(Br)c([N+](=O)[O-])c1 | 30.0%
O=C(Cc1ccccc1)Nc1ccc(S(=O)(=O)N2CCCC2)cc1 | –
CC1(C(=O)Nc2ccc(OCC(N)=O)cc2)CC1(Cl)Cl (stereo unspecified) | –
CCOC(CCNC(=O)c1cc2cc3ccc(OC)cc3nc2s1)OCC | –
Cc1nc(C(=O)Nc2ccc3c(c2)OCO3)cc2c1[nH]c1ccccc12 | 30.0%
N.N.[Cl-].[Cl-].[Pt+4] | 77.0%
CCNc1ncnc2sc3c(c12)CCCC3 | –
CCc1ccc(N2C(=O)Nc3ccccc3N2O)cc1 | –
CCN(c1ccccc1)S(=O)(=O)c1cc(OC)ccc1OC | –
COc1ccc(N(CC(=O)Nc2ccc(F)cc2)S(C)(=O)=O)cc1Cl | –
COc1ccc(-n2nc3ccc(NC(=O)c4ccc(OC)c(Cl)c4)cc3n2)cc1 | 33.0%
COC(=O)[C@@H]1Cc2ncn(C(C)C)c2CN1S(=O)(=O)c1ccc(C#N)cc1 | 35%
Cc1cccn2c(=O)c(C=Nc3cccc(Cl)c3)c(NCc3ccco3)nc12 | –
O=C1c2ccccc2C(Nc2ccc(F)c(Cl)c2)N1Cc1ccccc1 (stereo unspecified) | –
CC(C)Cn1cncc1CNC(=O)c1cc(C2CC2)[nH]n1 | –
O=C(O)c1ccc(CNS(=O)(=O)c2ccccc2)cc1 | –
O=C(O)C1CC=CCC1C(=O)Nc1ccc2c(c1)OCO2 (stereo unspecified) | –
SMILES | ST2 IL33 inh
COC(=O)[C@H]1C[C@@H](O)CCN1C(=O)Cc1ccc(OC)c(C)c1 | –
CN(C)c1ccc(/C=C2/SC(=Nc3ccccc3Cl)NC2=O)cc1 | 39%
COc1ccc(CSc2nnc3nc(C)cc(C)n23)cc1 | –
O=C(Nc1ccccc1)c1cc2ccccc2oc1=Nc1cccc(F)c1 | –
C[C@H]1[C@@H]2[C@@H](O)C([C@H](C)C(=O)NCCN3CCOCC3)CC[C@@]2(C)CC[C@@H]1NC(=O)C1CCCCC1 (stereo partly specified) | 32%
O=C(NCc1ccccc1)c1ccccc1-c1nc2ccccc2[nH]1 | –
N#CCc1ncc(-c2cc3cc(Br)cc(Br)c3oc2=O)s1 | –
O=C(O)c1c2c(nc3ccccc13)-c1ccccc1C2 | –
Cc1cccc(NC(=O)c2cc3c([nH]c4ccccc43)c(C)n2)c1C | –
O=c1[nH]c2ccc(S(=O)(=O)Nc3cccc4c3CCCC4)cc2[nH]c1=O | –
CC(C)(C)C1(O)CC(C(F)(F)F)=NN1C(=O)c1ccccc1Cl (stereo unspecified) | –
CC1=C(C(N)=O)C(c2cccc(Br)c2)n2nc(SCc3ccccc3F)nc2N1 (stereo unspecified) | –
CC(C)(C)CC(=O)NCc1ccccn1 | –
CCCN1C(=O)C(=O)c2cc(Br)ccc21 | –
O=[N+]([O-])c1cc(C=Nc2ccc(Br)cc2)ccc1Br | –
COc1cc(-c2ncnn2-c2sc3c(c2C#N)CCCCC3)cc(OC)c1OC | –
C(=C\c1cnc2n[nH]nc2c1)/c1ccccc1 | –
CC(C)(C)c1ccc(S(=O)(=O)N=C2C=CC(=O)c3ccccc32)cc1 | 44.0%
O=C1c2ccccc2C(=O)c2c1nc1n2CCOC1 | –
O=C(CCC(F)(F)F)N1CCCC(c2nc(-c3cccnc3)ncc2-c2ccccc2F)C1 (stereo unspecified) | –
N#Cc1c(N)n(-c2cccc(F)c2)c2nc3ccccc3nc12 | –
O=C(c1ccccc1)c1cc(Br)ccc1O | –
Cc1nn(-c2ccccn2)c(C)c1[C@@H]1C=C[C@@H](NC(=O)CCCC(=O)O)C1 | –
COc1ccccc1CNc1ccc2c(c1)ncn2C1CCCCC1 | 33%
COc1ccccc1N1CCN(CC(O)COc2cc(C)ccc2C(C)C)CC1 (stereo unspecified) | –
SMILES | ST2 IL33 inh
CN(C)c1ccc(C(O)(c2ccc(N(C)C)cc2)c2ccc(N(C)C)cc2)cc1 | 97%
O=C(CN1C(=O)/C(=C/c2ccccc2F)Sc2ccccc21)NCCN1CCOCC1 | –
Cc1oc2ccc(OCC(=O)C(C)(C)C)cc2c1C(=O)OC(C)C | –
O=C(CCc1ccccc1)Nc1nnc(Cc2ccccc2F)s1 | –
Cc1ccc(SC2=C(N3CCOCC3)C(=O)N(c3cc(C)cc(C)c3)C2=O)cc1 | 43.0%
Cc1[nH]n(-c2cccc(Cl)c2)c(=O)c1C=Nc1ccc(Cl)c(C(=O)O)c1 | –
Cc1ccc(C(=O)CN2C3=NCCCN3c3ccccc32)cc1 | –
CC1(C)C(=O)OC(c2ccccc2[N+](=O)[O-])C(C)(C)C1=O (stereo unspecified) | –
CCn1c(C2CCN(C(=O)CC3CCS(=O)(=O)C3)CC2)nn(C)c1=O (stereo unspecified) | –
CN(C)C(=O)c1ccccc1-c1cccc(Cl)c1 | –
Cc1ccc(-n2nc3c(c2NC(=O)c2ccc(C)c(C)c2)CSC3)cc1 | –
Cc1ccc(C(=O)Cn2c(C)csc2=Nc2ccccc2)cc1 | 41%
CCN(CC)C(=O)c1sc2ncnc(N3CCN(c4ccc(OC)cc4)CC3)c2c1C | –
N#C/C(=C\c1cccc(F)c1)c1nc2ccccc2[nH]1 | –
CC(=O)c1ccc(S(=O)(=O)N=C2C=C(C(C)(C)C)C(=O)C(C(C)(C)C)=C2)cc1 | –
O=[N+]([O-])c1ccc(-c2nc(NCc3cccnc3)c3ccccc3n2)cc1 | 96%!
COc1ccc(S(=O)(=O)Nc2cc(C)ccc2C)cc1 | –
Cc1cccc(C2=N/C(=C\c3ccc(Br)cc3)C(=O)O2)c1 | –
CCCOc1ccc(C(=O)Nc2ccccc2[N+](=O)[O-])cc1 | 39%
Cc1ccccc1NC1CC(C)Nc2c(C)cccc21 (stereo unspecified) | 39.0%
CN1CCc2c(cc(O)c(O)c2Cl)C(c2cccc(Cl)c2)C1 (stereo unspecified) | 39%
Cn1c(=O)c2c(nc(NC3CCCCC3)n2Cc2ccc(Cl)cc2)n(C)c1=O | –
COc1cccc(NC(=O)c2cc3cc4ccc(OC)cc4nc3o2)c1 | 38%
CCOc1ccc(C2C(=O)c3ccccc3C2=O)cc1 | –
COc1ccc(/C=C(/NC(=O)c2cccs2)C(=O)NC(C)(C)C)cc1OC | –
SMILES | ST2 IL33 inh
CC(=O)Nc1cccc(C(=O)O)c1 | –
COc1cccc(C2C(N3C(=O)c4ccccc4C3=O)C(=O)N2c2ccc(C)c(F)c2)c1 (stereo unspecified) | –
CCCCn1cnc2c(cnn2-c2ccc(F)cc2)c1=O | –
COC(=O)[C@@H]1Cc2ncn(C)c2CN1S(=O)(=O)c1ccc(C#N)cc1 | –
CCOC(=O)C1(C(=O)OCC)Oc2c(OC)cccc2C1O (stereo unspecified) | –
Cc1nn(-c2ccccc2)c2c1C(c1cccc([N+](=O)[O-])c1)C(C#N)=C(N)O2 (stereo unspecified) | –
O=[N+]([O-])c1ccc(Sc2c(-c3ccccc3)nc3sccn23)cc1 | 32.0%

Source: PubChem BioAssay (Paczesny and Yang Labs, IUPUI and University of Michigan)
